Results taken from PubChem BioAssay (NCI).
Compounds without any hit were thinned out: in the full panel of roughly 79,000, 15% have a hit. Activity calls are given as the source filed them. Rule as the data show it: active = growth inhibition above about 70%; inactive = the rest.

Test: NCI Yeast Anticancer Drug Screen. Data for the sgs1 mgt1 strain (AID 161);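 also: 0% = growth of cultures given vehicle only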
Conditions: S. cerevisiae sgs1 mgt1 strain, at 50.0 µM, hits give high values
How it was run: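 Read-out: growth inhibition vs vehicle controls. Cells: mutant yeast strain deficient in DNA damage repair.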

Compound	growth inhibition
COc1ccc(Cc2nc3ccccc3s2)cc1OC	93.7% (active)
CN(NC(=O)c1cccs1)C1=NCCCN1	-16.9% (inactive)
Cc1cccc2c1C(=O)N(CC[P+](c1ccccc1)(c1ccccc1)c1ccccc1)C2=O	61.9% (inactive)
CCc1cc2c(cc1O)CC[C@@H]1[C@@H]2CC[C@]2(C)[C@@H](O)CC[C@@H]12	89.3% (active)
C[n+]1c2ccc(Cl)cc2nc2cc(-c3ccccc3)ccc21	98.9% (active)
CCOC1(c2ccccc2)c2ccccc2S(=O)(=O)N1C (stereo not given)	11.2% (inactive)
CCN(CC)CCNc1ccc(C)c2sc3ccc(OC)cc3c(=O)c12	17.2% (inactive)
Cc1nc2c(cnn2-c2ccccc2)c(=O)o1	-3.15% (inactive)
O=C1C=CC(=O)N1c1ccccc1 (tested in a mixture with another compound)	94.4% (active)
COc1cccc(=O)cc1	93.5% (active)
CCN(CC)CCCC(=O)Nc1cc(OC)cc2cccnc12	-4.7% (inactive)
COc1ccc(C2SCC(=O)N2c2ccc(-c3ccc(-n4c(-c5ccccc5)nc5ccccc5c4=O)cc3)cc2)cc1 (stereo not given)	57.4% (inactive)
CC(=O)OC(C#N)CC(C)(C)/[N+]([O-])=[N+](\[O-])C(C)(C)CC(C#N)OC(C)=O (stereo not given)	77.3% (active)
CCCCCc1[nH]nc(C(=O)OC)c1N=NN1CCOCC1	99.5% (active)
Clc1ccc(C(c2ccc(Cl)cc2)c2cncnc2)cc1	89.4% (active)
CC1=C(C(=O)Nc2cccc(Cl)c2)C(c2ccc([N+](=O)[O-])cc2)C(C(=O)Nc2cccc(Cl)c2)=C(C)N1	65% (inactive)
NC1=NC(c2ccccc2)CC(c2cc(Cl)cc(Br)c2O)=N1 (stereo not given)	10.7% (inactive)
CC(NNC(=S)NCc1ccccc1)c1cc2ccccc2cn1 (stereo not given)	86.9% (active)
C=CCOC(=O)CC(O)C(=O)OCC=C (stereo not given)	-29.6% (inactive)
OC(C(=Nc1ccccc1)c1ccccc1)c1ccccc1 (stereo not given)	99.2% (active)
O=C(Nc1ccccc1-c1nn(CN2CCNCC2)c(=S)n(CN2CCNCC2)c1=O)C(F)(F)F	12.6% (inactive)
CCN(CC)CCOc1c(I)cc(I)cc1I	96.5% (active)
CCN(CC)CC(O)c1ccnc2c(O)cccc12 (stereo not given)	71.7% (active)
O=[N+]([O-])c1ccc(-c2nc(/C=N/N3CCCCC3)cs2)o1	84.5% (active)
O=C(CCn1[nH]c(=O)c(Cl)c(Cl)c1=O)NNc1ccc([N+](=O)[O-])cc1[N+](=O)[O-]	-12.9% (inactive)
COc1ccc(-c2c(CO)cc(OC)c(OC)c2OC)c(CO)c1	64.5% (inactive)
CCCCCCCCNc1ccc(Cl)cc1	98.2% (active)
COc1ccc(C(=O)Nc2ccccc2[N+](=O)[O-])cc1	10.4% (inactive)
CC(=O)CC(C)=NCCN=C(C)CC(C)=O.[Pd]	94.3% (active)
Cc1cc2oc3c(ccc(=O)n3C)c(=O)c2c(C)c1Cl	54.8% (inactive)

Test: NCI Yeast Anticancer Drug Screen. Data for the cln2 rad14 strain (AID 165);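 also: 0% = growth equal to vehicle treated cultures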
Conditions: S. cerevisiae cln2 rad14 strain, at 5.0 µM (retest, dose inferred, filed as 0.5), hits give high values
How it was run: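 The screen exposed genetically defined yeast (cln2 rad14) to test compounds and scored growth inhibition relative to vehicle-treated controls.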

Compound	growth inhibition
COc1ccc(Cc2nc3ccccc3s2)cc1OC	42% (inactive)
CN(NC(=O)c1cccs1)C1=NCCCN1	6% (inactive)
CCc1cc2c(cc1O)CC[C@@H]1[C@@H]2CC[C@]2(C)[C@@H](O)CC[C@@H]12	9% (inactive)
C[n+]1c2ccc(Cl)cc2nc2cc(-c3ccccc3)ccc21	7% (inactive)
CCCCCN=Cc1c(O)c(O)c(C(C)C)c2cc(C)c(-c3c(C)cc4c(C(C)C)c(O)c(O)c(C=NCCCCC)c4c3O)c(O)c12	1% (inactive)
CCOC1(c2ccccc2)c2ccccc2S(=O)(=O)N1C (stereo not given)	6% (inactive)
Cc1nc2c(cnn2-c2ccccc2)c(=O)o1	-52% (inactive)
O=S(=O)(c1ccc(NC(=S)NCc2ccncc2)cc1)N1CCCCC1	2% (inactive)
Nc1nn2c(C(Br)Br)cc(C(Br)Br)nc2c1[N+](=O)[O-]	99% (active)
O=C(O)CCSc1ncnc2nc[nH]c12	-25% (inactive)
COc1cccc(=O)cc1	7% (inactive)
COc1ccc(C2SCC(=O)N2c2ccc(-c3ccc(-n4c(-c5ccccc5)nc5ccccc5c4=O)cc3)cc2)cc1 (stereo not given)	42% (inactive)
ICCCCCCCCCC[n+]1ccc2ccccc2c1	42% (inactive)
CCCCCc1[nH]nc(C(=O)OC)c1N=NN1CCOCC1	68% (inactive)
CC1=C(C(=O)Nc2cccc(Cl)c2)C(c2ccc([N+](=O)[O-])cc2)C(C(=O)Nc2cccc(Cl)c2)=C(C)N1	32% (inactive)
NC1=NC(c2ccccc2)CC(c2cc(Cl)cc(Br)c2O)=N1 (stereo not given)	0% (inactive)
C=CC1(NC(=O)c2ccccc2)CCC(C(C)(C)C)CC1 (stereo not given)	5% (inactive)
O=C(Nc1ccccc1-c1nn(CN2CCNCC2)c(=S)n(CN2CCNCC2)c1=O)C(F)(F)F	-4% (inactive)
CCN(CC)CCOc1c(I)cc(I)cc1I	7% (inactive)
O=[N+]([O-])c1ccc(-c2nc(/C=N/N3CCCCC3)cs2)o1	-7% (inactive)
O=C(CCn1[nH]c(=O)c(Cl)c(Cl)c1=O)NNc1ccc([N+](=O)[O-])cc1[N+](=O)[O-]	-2% (inactive)
C(=C\c1cnnc2ccccc12)/c1ccco1	2% (inactive)
Cc1ccc2ccc(C(Nc3ccccc3)c3ccncc3)c(O)c2n1 (stereo not given)	-6% (inactive)
c1ccc(C2=NOC3(c4ccccc4)SC4CCCCC4CN23)cc1 (stereo not given)	15% (inactive)
CCCOc1ccc(/C=N/NC(N)=S)cc1	7% (inactive)
